Results reported in article PMC5540273 (PLoS ONE, 2017).

Columns and labels:
Conditions in all cases: concentration: 1 μM,replicates: in singlicate; n = 1
[1] = system: T1, MLK1
T1 construct: gene MAP3K9

[2] = system: MLK2
[3] = system: MLK3
[4] = system: MRCKA
[5] = system: T2, MRCKB
T2 construct: gene CDC42BPB

[6] = system: MST1R
[7] = system: T3, MST1
T3 construct: gene STK4

[8] = system: T4, MST2
T4 construct: gene STK3

[9] = system: T5, MST3
T5 construct: gene STK24

[10] = system: MST4
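Further: KINOMEscan kinase panel screen.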

Structure (SMILES) | %Inh [1] [%] | %Inh [2] [%] | %Inh [3] [%] | %Inh [4] [%] | %Inh [5] [%] | %Inh [6] [%] | %Inh [7] [%] | %Inh [8] [%] | %Inh [9] [%] | %Inh [10] [%]
CS(=O)(=O)c1cccc(CNc2nc(Nc3ccc4c(c3)[C@@H]3C[C@@H]4CNC3=O)ncc2C(F)(F)F)c1 | 99.8 | 84 | 98.1 | 0 | 0 | 0 | 0 | 18 | 15 | 0
COc1cc2c(Nc3ccc(NC(=O)c4ccccc4)cc3)ncnc2cc1OCCCN1CCOCC1 [GSK301329] | 0 | 0 | 13 | 0 | 0 | 43 | 16 | 0 | 0 | 10
CCOC(=O)N1CCC(n2cnc(-c3ccc(F)cc3)c2-c2ccnc(N)n2)CC1 [SB-219952] | 4 | 0 | 27 | 20 | 3 | 0 | 20 | 0 | 44 | 0
O=C(Nc1ccccc1)c1cccc(Oc2ccc3nccn3n2)c1 | 0 | 0 | 0 | 9 | 0 | 7 | 25 | 14 | 37 | 0
COc1cc2nccc(Nc3ccc(Oc4ccccc4)cc3)c2cc1OC.Cl [GI261656] | 0 | 0 | 15 | 0 | 0 | 30 | 0 | 0 | 0 | 0
CS(=O)c1ccc(-c2coc3ccc(-c4n[nH]c(=O)o4)cc23)cc1 (stereo not drawn) | 9 | 6 | 0 | 4 | 0 | 0 | 0 | 0 | 24 | 5
Cc1ccn2nc(-c3ccc(F)cc3)c(-c3ccncc3)c2c1.Cl [GW457859] | 0 | 0 | 0 | 24 | 3 | 36 | 0 | 0 | 14 | 0
Cn1ccc2ncnc(Oc3ccc(NC(=O)Nc4cnn(C(C)(C)C)c4)c(Cl)c3)c21 | 30 | 26 | 0 | 0 | 0 | 10 | 12 | 0 | 4 | 0
C[C@@H]1CNc2c(sc3ccc4nc(-c5ccc(O)cc5)ccc4c23)C(=O)N1 | 0 | 9 | 0 | 0 | 0 | 23 | 0 | 42 | 25 | 0
C[C@@H](Oc1cc(-n2cnc3cc(-c4cnn(C)c4)ccc32)sc1C(N)=O)c1ccccc1Cl [GSK580432] | 57 | 49 | 80 | 20 | 3 | 64 | 88 | 70 | 0 | 14
COC(=O)Nc1nc2cc(Oc3ccc(NC(=O)Nc4cc(C(F)(F)F)ccc4Cl)cc3)ccc2[nH]1.Cl [GW697465] | 1 | 0 | 8 | 5 | 0 | 41 | 0 | 0 | 0 | 0
Cn1cc(-c2cccc3c(N)c(C(N)=O)nnc23)cn1 | 8 | 2 | 2 | 20 | 3 | 24 | 23 | 2 | 51 | 40
Cc1ccc(CC(=O)N2CCc3cc(-c4cn(C)c5ncnc(N)c45)ccc32)cc1 [GSK2634758] | 15 | 17 | 24 | 0 | 9 | 39 | 94.9 | 58 | 56 | 35
Cn1ccc2ncnc(Oc3ccc(NC(=O)Nc4cc(C(C)(C)C)on4)c(Cl)c3)c21 | 11 | 21 | 0 | 13 | 0 | 73 | 0 | 0 | 6 | 0
C[C@@H](Oc1cc(-n2cnc3cc(-c4ccncc4)ccc32)sc1C(N)=O)c1ccccc1Cl [GSK479719] | 61 | 0 | 24 | 0 | 8 | 21 | 56 | 70 | 0 | 0
CS(=O)(=O)Nc1ccc(-c2ccnc3[nH]ccc23)cc1 [GSK993273] | 4 | 33 | 10 | 12 | 9 | 34 | 11 | 5 | 20 | 11
COc1cc2ncn(-c3cc(OCC4CCCCC4)c(C(N)=O)s3)c2cc1OC [GSK204559] | 12 | 33 | 34 | 0 | 0 | 35 | 11 | 0 | 0 | 0
CCn1c(-c2nonc2N)nc2cncc(CNC3CCNCC3)c21.Cl [SB-747651] | 3 | 0 | 0 | 7 | 4 | 31 | 19 | 0 | 0 | 0
CCn1c(-c2nonc2N)nc2cncc(Br)c21 [SB-738004] | 0 | 0 | 12 | 11 | 0 | 19 | 0 | 6 | 19 | 0
Cl.Cl.NC[C@H](CC1CCCCC1)NC(=O)c1ccc(-c2ccnc3[nH]ccc23)s1 [GSK1581428] | 5 | 0 | 0 | 97.1 | 99.1 | 26 | 0 | 0 | 9 | 55
C[C@@H]1CCN(C(=O)N2CCCC2)C[C@@H]1N(C)c1ncnc2[nH]ccc12 | 97.4 | 33 | 67 | 0 | 0 | 8 | 100 | 23 | 25 | 0
O=C(NOCC1CC1)c1cc(Br)c(F)c(F)c1Nc1ccc(I)cc1Cl | 0 | 0 | 0 | 0 | 0 | 31 | 3 | 6 | 18 | 0
Cn1ccc2ncnc(Oc3ccc(NC(=O)Nc4cccc(C(F)(F)F)c4)c(Cl)c3)c21 | 53 | 12 | 2 | 3 | 21 | 33 | 16 | 24 | 18 | 0
COc1cccc(CNC(=O)NC2CCN(c3ccnc(Nc4cc(OC)c(OC)c(OC)c4)n3)C2)c1 (stereo not drawn) [GSK1379765] | 25 | 26 | 41 | 17 | 0 | 49 | 0 | 27 | 0 | 0
C[C@@H](Oc1cc(-n2cnc3ccc(-c4ccncc4)cc32)sc1C(N)=O)c1ccccc1Cl [GSK483724] | 0 | 23 | 31 | 0 | 10 | 44 | 24 | 21 | 0 | 0
CN(c1ccccc1CNc1nc(Nc2ccc3c(c2)CC(=O)N3)ncc1C(F)(F)F)S(C)(=O)=O | 95.4 | 77 | 92.9 | 0 | 0 | 65 | 14 | 70 | 30 | 77
COc1cccc(OC)c1C(=O)Nc1cccc(-c2nn3ccccc3c2-c2ccnc(Nc3cccc(F)c3)n2)c1 [GSK361065] | 4 | 10 | 10 | 0 | 3 | 23 | 20 | 61 | 7 | 0
Cc1n[nH]c2cc(Nc3ccnc(Nc4cccc(CN5CCOCC5)c4)n3)ccc12 [GW682569] | 89 | 38 | 58 | 1 | 0 | 34 | 0 | 26 | 14 | 0
CC(C)S(=O)(=O)N1CCN(Cc2ccc3c(c2)nc(NC(=O)c2ccsc2)n3C[C@H](O)c2ccccc2)CC1 [GW635815] | 90.6 | 43 | 79 | 0 | 16 | 36 | 5 | 0 | 1 | 0
CC(=O)c1c(-c2ccncc2)[nH]c(-c2ccncc2)c1C [GW493036] | 4 | 0 | 0 | 20 | 3 | 42 | 11 | 8 | 0 | 0
